Data reported in PubChem BioAssay (Tox21).
Results filed as inconclusive are left out. Calls of active or inactive are those of the source. Unless noted, calls follow the shape of the full dose curve.

Experiments:
[1] = Nuclear factor erythroid 2-related factor 2/antioxidant responsive element (Nrf2/ARE) small molecule agonists: qHTS cell viability counter screen in human keratinocytes (AID 1919968; active = well fitted curve in the direction sought with a large enough effect in the repeat runs; an effect the other way counts as inactive or inconclusive; also: nearly all actives have a fitted effect of over 55% in size)
In short: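 Cells of the KeratinoSens line were plated at 1,500 per well and left for 5 h before compound transfer from DMSO stocks. After a 23 h incubation (37 C, 5% CO2), CellTiter-Fluor was added. Signal was taken as fluorescence intensity 1 h later.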

[2] = target: Gonadotropin-releasing hormone receptor (Homo sapiens) (UniProt P30968); assay: Human gonadotropin-releasing hormone receptor (GnRHR) small molecule agonists, calcium flux assay in GnRHR-HEK293 cells (AID 1920063); also: nearly all actives have a fitted effect of over 35% in size
Sequence of Gonadotropin-releasing hormone receptor (Homo sapiens) (P30968 whole entry, looked up): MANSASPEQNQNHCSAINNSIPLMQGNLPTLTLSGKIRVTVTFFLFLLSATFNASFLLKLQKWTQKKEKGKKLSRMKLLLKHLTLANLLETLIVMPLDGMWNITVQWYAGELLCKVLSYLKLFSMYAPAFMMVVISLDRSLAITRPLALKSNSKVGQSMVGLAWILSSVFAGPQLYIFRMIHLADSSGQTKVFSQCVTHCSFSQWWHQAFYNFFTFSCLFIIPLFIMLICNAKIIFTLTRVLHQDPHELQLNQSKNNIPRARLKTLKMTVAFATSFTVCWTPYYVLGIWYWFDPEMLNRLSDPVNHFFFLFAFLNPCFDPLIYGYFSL
In short: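 Compounds dissolved in DMSO are pin-transferred onto dye-loaded GnRHR-HEK293 cells, which were seeded 18 h before at 37 C/5% CO2. Calcium signal is read as fluorescence intensity at 1 s intervals for 3 min.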

[3] = target: KiSS-1 receptor (Homo sapiens) (UniProt Q969F8); assay: Human kisspeptin (KISS1R) small molecule agonists, calcium flux assay in KISS1R-HEK293 cells (AID 1920064; active = well fitted curve in the direction sought with a large enough effect in the repeat runs; an effect the other way counts as inactive or inconclusive)
Sequence of KiSS-1 receptor (Homo sapiens) (Q969F8 whole entry, looked up): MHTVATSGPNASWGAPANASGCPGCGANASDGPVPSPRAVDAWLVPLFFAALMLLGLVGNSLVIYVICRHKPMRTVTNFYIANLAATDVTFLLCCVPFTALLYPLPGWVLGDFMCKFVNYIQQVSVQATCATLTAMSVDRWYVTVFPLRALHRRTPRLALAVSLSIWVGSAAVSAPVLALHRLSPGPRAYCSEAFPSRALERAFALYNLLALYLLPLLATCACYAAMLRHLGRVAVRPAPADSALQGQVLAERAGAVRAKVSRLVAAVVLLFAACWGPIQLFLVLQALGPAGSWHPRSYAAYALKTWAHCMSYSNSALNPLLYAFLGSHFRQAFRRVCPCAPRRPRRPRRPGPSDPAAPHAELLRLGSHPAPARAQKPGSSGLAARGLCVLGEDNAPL
In short: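 Cell line: HEK293, stable human KISS1R. Dye loading 1 h at 37 C after 18 h culture. Read: kinetic fluorescence, 480/540 nm, 3 min at 1 s intervals.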

[4] = G protein-coupled receptor (GPCR) small molecule agonists, calcium flux assay: HEK293 wild type cell line counter screen (AID 1920065)
In short: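 Tox21 10K compounds, 15 concentrations each in triplicate, pin-transferred in DMSO onto dye-loaded cells; kinetic read at 480/540 nm for 3 min, 1 s intervals.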

[5] = p53 small molecule agonists, cell-based qHTS assay with human liver microsomes (AID 1963577);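 also: p53 response element beta-lactamase reporter cells with liver microsomes plus NADPH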
In short: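 Metabolically competent format: test substances, human liver microsomes and NADPH (both 0.5 mg/mL final) incubated with p53RE-bla cells 16 h at 37 C. Beta-lactamase reporter signal then quantified by fluorescence.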

[6] = p53 small molecule agonists, cell-based qHTS assay with rat liver microsomes (AID 1963578)
In short: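 Each plate received p53RE-bla cells, then compound, then rat liver microsomes and NADPH (both 0.5 mg/mL final). Plates were held 16 h at 37 C, and beta-lactamase activity was detected with LiveBLAzer over 2 h.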

[7] = p53 small molecule agonists, cell-based qHTS assay with human liver microsomes: qHTS cell viability counter screen (AID 1963579); also: nearly all actives have a fitted effect of over 45% in size
In short: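 Tox21 library compounds, delivered from DMSO stocks, were tested on p53RE-bla cells together with 0.5 mg/mL human liver microsomes and 0.5 mg/mL NADPH (final) over 16 h at 37 C; CellTiter-Glo luminescence served as the cytotoxicity measure.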

[8] = p53 small molecule agonists, cell-based qHTS assay with rat liver microsomes: qHTS cell viability counter screen (AID 1963580); also: nearly all actives have a fitted effect of over 45% in size
In short: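 Cytotoxicity counter screen: intracellular ATP measured by CellTiter-Glo luminescence in the same wells as the beta-lactamase reporter read, on HCT-116 p53RE-bla cells exposed 16 h at 37 C to compounds with rat liver microsomes and NADPH, each 0.5 mg/mL final.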

[9] = p53 small molecule agonists, cell-based qHTS assay: qHTS cell viability counter screen (AID 1963581); also: nearly all actives have a fitted effect of over 45% in size
In short: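 ATP content measured by luminescence in HCT-116 p53RE-bla cells treated 16 h at 37 C, same wells as the reporter screen.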

[10] = p53 small molecule agonists, cell-based qHTS assay (AID 1963582; active = well fitted activation curve with a large enough effect in the signal ratio in the repeat runs, not every such curve was filed as active; the % refers to the signal ratio)
In short: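 16 h compound exposure (37 C) of p53 response element–bla cells, preceded by 5 h recovery at 37 C/5% CO2; read-out via LiveBLAzer B/G FRET substrate, 2 h RT, fluorescence intensity.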

[11] = cAMP Responsive Elements (CRE) small molecule agonists, cell-based qHTS assay (AID 1963590)
In short: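 HEK 293T cells stably bearing CRE-bla were plated at 2,000 cells per well and rested 18 h. Compounds, positive controls or DMSO were added for 3 h at 37 C. LiveBLAzer B/G substrate was then loaded for 2 h at room temperature.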

[12] = cAMP Responsive Elements (CRE) small molecule antagonists, cell-based qHTS assay (AID 1963591; active = well fitted inhibition curve with a large enough effect in the signal ratio in the repeat runs, not every such curve was filed as active; the % refers to the signal ratio)
In short: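 First, CRE-bla HEK293T cells settled 18 h at 37 C. Next, compound and 0.25 uM final NKH477 were applied for 3 h. Last, LiveBLAzer B/G substrate was loaded for 2 h at room temperature.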

[13] = target: Beta-2 adrenergic receptor (Homo sapiens) (UniProt P07550); assay: Adrenergic beta2 receptor (ADRB2) small molecule antagonists, cell-based qHTS assay (AID 1963592); also: series mostly up to about 92 µM; nearly all actives have a fitted effect of over 50% in size
Sequence of Beta-2 adrenergic receptor (Homo sapiens) (P07550 whole entry, looked up): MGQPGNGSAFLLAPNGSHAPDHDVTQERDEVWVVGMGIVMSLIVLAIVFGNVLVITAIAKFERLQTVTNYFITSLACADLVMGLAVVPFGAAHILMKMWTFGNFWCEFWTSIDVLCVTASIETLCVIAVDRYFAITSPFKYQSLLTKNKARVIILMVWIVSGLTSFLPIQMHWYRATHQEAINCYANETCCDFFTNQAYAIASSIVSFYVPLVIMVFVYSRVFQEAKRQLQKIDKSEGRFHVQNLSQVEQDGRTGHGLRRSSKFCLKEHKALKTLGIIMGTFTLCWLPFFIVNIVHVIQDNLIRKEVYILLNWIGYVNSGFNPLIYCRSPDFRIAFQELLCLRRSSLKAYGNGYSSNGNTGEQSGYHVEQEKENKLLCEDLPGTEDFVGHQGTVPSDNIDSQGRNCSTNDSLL
In short: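 Assay format: CHO-ADRB2 cells, 18-20hr seeding at 37C/5% CO2, then compound plus 1nM isoproterenol agonist mix for 0.5hr RT. Homogeneous time-resolved fluorescence cAMP detection after 1hr, expressed as 665/615 nm ratio.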

[14] = target: Beta-2 adrenergic receptor (Homo sapiens) (UniProt P07550); assay: Adrenergic beta2 receptor (ADRB2) small molecule agonists, cell-based qHTS assay (AID 1963593);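 also: CHO cells stably overexpressing human ADRB2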
In short: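 CHO cells stably over-expressing ADRB2 were plated overnight at 37C, then dosed with compounds plus a stimulation mix containing 100uM IBMX and 25uM Ro-20-1724 for 0.5hr at room temperature. cAMP was measured by HTRF competition, 1hr.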

[15] = target: D(2) dopamine receptor (Homo sapiens) (UniProt P14416); assay: Dopamine D2 receptor (DRD2) small molecule agonists, cell-based qHTS assay (AID 1963594); also: nearly all actives have a fitted effect of over 35% in size
Sequence of D(2) dopamine receptor (Homo sapiens) (P14416 whole entry, looked up): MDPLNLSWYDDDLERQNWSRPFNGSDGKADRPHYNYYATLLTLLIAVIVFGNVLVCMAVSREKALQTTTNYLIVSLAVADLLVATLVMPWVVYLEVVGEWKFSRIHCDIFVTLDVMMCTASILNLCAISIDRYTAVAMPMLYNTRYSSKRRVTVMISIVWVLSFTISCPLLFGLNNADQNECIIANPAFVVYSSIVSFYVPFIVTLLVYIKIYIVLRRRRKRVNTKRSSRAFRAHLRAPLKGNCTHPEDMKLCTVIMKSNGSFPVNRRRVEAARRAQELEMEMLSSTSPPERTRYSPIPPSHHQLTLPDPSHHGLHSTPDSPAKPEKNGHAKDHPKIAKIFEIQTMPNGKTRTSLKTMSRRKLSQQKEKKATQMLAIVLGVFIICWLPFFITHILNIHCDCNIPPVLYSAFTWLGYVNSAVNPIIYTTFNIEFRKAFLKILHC
In short: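 HEK293 cells stably expressing human DRD2, pre-treated with PDE inhibitor Ro20-1724 (0.1 mM final) and compound 10 min at room temperature, then stimulated with NKH477 (200nM […]) for 30 min. cAMP read by HTRF (665/620 nm).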

[16] = target: D(2) dopamine receptor (Homo sapiens) (UniProt P14416); assay: Dopamine D2 receptor (DRD2) small molecule antagonists, cell-based qHTS assay (AID 1963595; active = well fitted inhibition curve with a large enough effect in the signal ratio in the repeat runs, with a control signal flat; the % refers to the signal ratio)
In short: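 Antagonism was scored as restored cAMP in HEK293-DRD2 cells. These cells were stimulated with 200 nM NKH477 and 12 nM quinpirole for 30 min at room temperature, in the presence of 0.1 mM Ro20-1724.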

[17] = target: 5-hydroxytryptamine receptor 2A (Homo sapiens) (UniProt P28223); assay: 5-hydroxytryptamine receptor 2A (HTR2A) small molecule antagonists, cell-based qHTS assay (AID 1963586); also: nearly all actives have a fitted effect of over 45% in size
Sequence of 5-hydroxytryptamine receptor 2A (Homo sapiens) (P28223 whole entry, looked up): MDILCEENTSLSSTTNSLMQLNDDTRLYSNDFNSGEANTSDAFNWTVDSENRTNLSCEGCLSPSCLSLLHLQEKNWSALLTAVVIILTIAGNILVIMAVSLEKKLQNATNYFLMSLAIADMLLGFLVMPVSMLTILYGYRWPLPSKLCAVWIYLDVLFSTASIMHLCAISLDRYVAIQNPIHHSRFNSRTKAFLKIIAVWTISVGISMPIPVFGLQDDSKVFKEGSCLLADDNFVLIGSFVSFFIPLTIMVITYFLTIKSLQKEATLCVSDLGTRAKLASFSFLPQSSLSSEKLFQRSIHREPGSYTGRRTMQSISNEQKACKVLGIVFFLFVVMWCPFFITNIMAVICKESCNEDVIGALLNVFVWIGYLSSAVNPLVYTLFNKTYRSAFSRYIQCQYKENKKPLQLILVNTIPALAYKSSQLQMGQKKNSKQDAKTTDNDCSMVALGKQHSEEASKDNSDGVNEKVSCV
In short: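 CHO cells stably expressing human HTR2A were plated for 18 h at 37 C, then loaded with calcium dye for 1 h. Compounds were preincubated 5 min at room temperature before DOI (4 nM solution) was added. Kinetic fluorescence was read for 3 min.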

[18] = target: 5-hydroxytryptamine receptor 2A (Homo sapiens) (UniProt P28223); assay: 5-hydroxytryptamine receptor 2A (HTR2A) small molecule agonists, cell-based qHTS assay (AID 1963587); also: nearly all actives have a fitted effect of over 30% in size
In short: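 CHO cells stably expressing human HTR2A, plated 18 h, loaded with calcium dye 1 h at 37 C. Agonist mode: compounds added and intracellular calcium fluorescence recorded kinetically for 2 min at 1 sec intervals.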

[19] = target: Muscarinic acetylcholine receptor M1 (Homo sapiens) (UniProt P11229); assay: Cholinergic receptor muscarinic 1 (CHRM1) small molecule agonists, cell-based qHTS assay (AID 1963589); also: nearly all actives have a fitted effect of over 35% in size
Sequence of Muscarinic acetylcholine receptor M1 (Homo sapiens) (P11229 whole entry, looked up): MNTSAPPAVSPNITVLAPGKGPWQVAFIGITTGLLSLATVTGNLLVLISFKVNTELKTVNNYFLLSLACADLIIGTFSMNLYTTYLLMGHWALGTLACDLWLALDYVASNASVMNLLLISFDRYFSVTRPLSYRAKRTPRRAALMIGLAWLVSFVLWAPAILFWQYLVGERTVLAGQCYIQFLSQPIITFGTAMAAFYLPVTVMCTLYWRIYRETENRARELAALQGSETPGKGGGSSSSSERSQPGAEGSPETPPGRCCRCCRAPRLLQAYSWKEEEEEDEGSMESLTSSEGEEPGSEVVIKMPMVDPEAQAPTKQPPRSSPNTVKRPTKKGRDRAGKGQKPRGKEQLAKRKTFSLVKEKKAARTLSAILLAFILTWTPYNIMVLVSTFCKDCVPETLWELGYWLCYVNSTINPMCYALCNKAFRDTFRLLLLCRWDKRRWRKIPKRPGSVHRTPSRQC
In short: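 Homogeneous fluorescence calcium flux, agonist mode. Human M1-expressing CHO cells; compound dosed at 15 concentrations, three independent runs; signal sampled every 1 sec.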

[20] = target: Muscarinic acetylcholine receptor M1 (Homo sapiens) (UniProt P11229); assay: Cholinergic receptor muscarinic 1 (CHRM1) small molecule antagonists, cell-based qHTS assay (AID 1963588); also: nearly all actives have a fitted effect of over 40% in size
In short: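 Compounds were tested at 15 concentrations in three independent runs. Dye-loaded CHRM1-CHO cells were exposed 5 min at room temperature before stimulation by acetylcholine added at 50nM. Intracellular calcium was read kinetically on FDSS for 3 min.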
% is scaled to controls: 0 for no effect and ±100 for the full control effect.

COc1ncnc(NS(=O)(=O)c2ccc(N)cc2)c1OC
inactive: Potency [1] | Potency [2] | outcome [3] | outcome [4] | Potency [5] | Potency [6] | Potency [7] | Potency [8] | Potency [9] | Potency [10] | Potency [11] | Potency [12] | Potency [13] | Potency [14] | Potency [15] | Potency [16]

CCCCCCCCCCCCCC=O
inactive: activity change, negative = cytotoxicity [1] -1.13% [at 8.39 µM] | activity change [2] -0.408% [at 5.22 µM, stronger effect = higher value] | activation [3] 0.0205% [at 6.97 µM] | activation [4] 0.0655% [at 5.23 µM] | activation [5] 0.781% [at 5.99 µM] | activation [6] -2.08% [at 5.99 µM] | activity change, negative = cytotoxicity [7] -3.87% [at 5.99 µM] | activity change, negative = cytotoxicity [8] 0.418% [at 5.99 µM] | activity change, negative = cytotoxicity [9] -2.03% [at 5.99 µM] | activation [10] 5.85% [at 5.99 µM] | activity, negative = inhibition [17] 4.12% [at 5.62 µM] | activation [18] -1.86% [at 7.02 µM] | activation [19] 0.649% [at 6.97 µM] | activation [11] -0.0207% [at 8.39 µM] | activity change, negative = inhibition [12] 0.604% [at 8.39 µM] | activity change, negative = inhibition [13] 0.833% [at 8.39 µM] | activation [15] 1.32% [at 8.39 µM] | activity change, negative = inhibition [16] 7.61% [at 8.38 µM]

Nc1ccc(S(=O)(=O)O)c(N)c1
inactive: Potency [1] | Potency [2] | outcome [3] | outcome [4] | Potency [5] | Potency [6] | Potency [7] | Potency [8] | Potency [9] | Potency [17] | Potency [20] | Potency [19] | Potency [11] | Potency [12] | Potency [13] | Potency [14] | Potency [16]

CCCCCCCCCCCCCCC1CO1 (configuration not stated)
inactive: Potency [1] | Potency [2] | outcome [3] | outcome [4] | Potency [5] | Potency [6] | Potency [7] | Potency [8] | Potency [9] | Potency [17] | Potency [18] | Potency [19] | Potency [12] | Potency [13] | Potency [14] | Potency [15] | Potency [16]

CCCCCCCCCCCCC
inactive: Potency [1] | Potency [2] | outcome [3] | outcome [4] | Potency [5] | Potency [6] | Potency [7] | Potency [8] | Potency [9] | Potency [10] | Potency [17] | Potency [18] | Potency [20] | Potency [11] | Potency [13] | Potency [15] | Potency [16]

Cc1cc(C)c(O)c(C(C)(C)C)c1
inactive: Potency [1] | Potency [2] | outcome [3] | outcome [4] | Potency [5] | Potency [6] | Potency [7] | Potency [8] | Potency [9] | Potency [10] | Potency [19] | Potency [12] | Potency [13] | Potency [14] | Potency [15] | Potency [16]

COCCOC(=O)C1=C(C)NC(C)=C(C(=O)OC(C)C)C1c1cccc([N+](=O)[O-])c1 (configuration not stated)
inactive: Potency [1] | Potency [2] | outcome [3] | outcome [4] | Potency [5] | Potency [6] | Potency [7] | Potency [8] | Potency [9] | Potency [10] | Potency [13] | Potency [15]

Nc1cc(Cl)c(O)c(Cl)c1
inactive: Potency [1] | Potency [2] | outcome [3] | outcome [4] | Potency [5] | Potency [6] | Potency [7] | Potency [8] | Potency [9] | Potency [17] | Potency [18] | Potency [20] | Potency [19] | Potency [15]
